# Test results reported in PubChem BioAssay.
# Activity calls are given as the source filed them.
# Legend:
# [1] = tested on: PRMT1 (protein arginine N-methyltransferase 1); experiment: PRMT1 binders on small-molecule microarrays, primary screen, biochemical, small-molecule microarray, 635 nm fluorescence (AID 1088); conditions: small-molecule microarray binding, higher = more signal;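 note: binding of Prmt1 protein to compounds spotted on small-molecule microarray slides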
# [2] = yeast growth modulation, basal conditions, primary screen, YJM789 clinical isolate, OD600, 24 h (AID 1089);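 note: growth of clinical yeast isolate S. cerevisiae YJM 789 seeded 1000 cells per well; test concentration not given here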; conditions: S. cerevisiae YJM789 growth, higher = more signal, called active from +8 up or from −8 down
# [3] = fission yeast growth modulation, primary screen, strain 972, OD600, 24 h, no modulator (AID 1090);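 note: basal condition with compound alone and no growth modifier present; test concentration not given here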; conditions: S. pombe 972 growth, higher = more signal, called active from +8 up or from −8 down
# [4] = S. cerevisiae growth modulation with rapamycin, primary screen, strain BY4716, OD600, 96 h (AID 1091); conditions: higher = more signal, called active from +8 up or from −8 down; note: test concentration not given here
# [5] = molecular target: Torsin-1A-interacting protein 2 (Homo sapiens) (UniProt Q8NFQ8); experiment: LULL1 binders on small-molecule microarray, primary screen, cell lysate, human LULL1 lysate, 635/667 nm fluorescence (AID 1092); conditions: hLULL1 lysate binding, 635 nm fluorescence, higher = more signal;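 note: probe is lysate of COS7 cells overexpressing human LULL1; score merges per-feature 667 nm fluorescence with signal-to-noise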
# [6] = E. coli growth modulation, two-sided OD650, primary screen, E. coli filamentation project, strain DRC41, 24 h (AID 1093); conditions: OD650, 24 h, higher = more signal, called active from +8 up or from −8 down;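 note: MC1000 strain lacking acrAB efflux and sulA so SOS filamentation is blocked; test concentration not given here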
# [7] = small-molecule microarray binders of probe aLefty2, primary screen, biochemical, biotinylated probe, 635/667 nm fluorescence (AID 1094); conditions: higher = more signal;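 note: score merges spot fluorescence near 667 nm with spot signal-to-noise ratio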
# [8] = tested on: Noggin (protein binding on small-molecule microarray); experiment: Noggin binders on small-molecule microarray, primary screen, biochemical, 635/667 nm fluorescence (AID 1095); conditions: 635 nm fluorescence, higher = more signal;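 note: score merges 667 nm feature fluorescence with signal to noise over triplicate slides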
# [9] = molecular target: Neurogenic locus notch homolog protein 3 (Homo sapiens) (UniProt Q9UM47); experiment: NOTCH3 binders on small-molecule microarray, primary screen, biochemical, 635/667 nm fluorescence (AID 1096); conditions: NOTCH3 binding, 635 nm fluorescence, higher = more signal
# [10] = small-molecule microarray binders of probe aEGFR, primary screen, biochemical, biotinylated probe, 635/667 nm fluorescence (AID 1097); conditions: higher = more signal;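 note: probe is a biotinylated anti-EGFR antibody binding compounds printed on slides; score combines fluorescence near 667 nm and signal to noise of each spot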
# [11] = tested on: Plasmodium falciparum Sir2 (PF13_0152, Sir2A); experiment: pfSir2 binders on small-molecule microarrays, primary screen, biochemical, small-molecule microarray, 635 nm fluorescence (AID 1098); conditions: small-molecule microarray binding, fluorescence 635 nm; higher = more signal;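 note: score merges spot fluorescence intensity with its signal-to-noise ratio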
# [12] = small-molecule microarray binders of probe aDKK1, primary screen, biochemical, biotinylated probe, 635/667 nm fluorescence (AID 1099); conditions: higher = more signal;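 note: score merges 667nm spot fluorescence with signal to noise across triplicate slides; reference of the scale not given here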
# [13] = small-molecule microarray binders of probe aCHRDL2, primary screen, biochemical, biotinylated probe, 635/667 nm fluorescence (AID 1100); conditions: higher = more signal
# [14] = splicing luciferase reporter signal modulators, primary screen, spliceosome inhibition project, cell-based, HEK293, splice +/- reporter (AID 1101); conditions: luminescence, 24 h, higher = more signal, called active from +8 up or from −8 down;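 note: HEK293 cells carrying a splicing-competent luciferase reporter gene; test concentration not given here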
# [15] = molecular target: Fibroblast growth factor 10 (Homo sapiens) (UniProt O15520); experiment: FGF10 binders on small-molecule microarrays, primary screen, biochemical, small-molecule microarray, 635 nm fluorescence (AID 1102); conditions: FGF10 binding, fluorescence 635 nm, higher = more signal
# [16] = tested on: glycogen synthase kinase-3 (GSK3A per assay name; protocol says GSK3B); experiment: GSK3 binders on small-molecule microarrays, primary screen, biochemical, small-molecule microarray, 635 nm fluorescence, GSK3A (AID 1103); conditions: small-molecule microarray binding, fluorescence 635 nm; higher = more signal; note: the record names both GSK3A and GSK3B
# [17] = molecular target: Epidermal growth factor receptor (Homo sapiens) (UniProt P00533); experiment: EGFR binders on small-molecule microarrays, primary screen, biochemical, small-molecule microarray, 635 nm fluorescence (AID 1104); conditions: EGFR binding, higher = more signal;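 note: score merges 667 nm emission intensity with spot signal to noise over triplicate slides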
# [18] = molecular target: Follistatin-related protein 3 (Homo sapiens) (UniProt O95633); experiment: FSTL3 binders on small-molecule microarrays, primary screen, biochemical, small-molecule microarray, 635 nm fluorescence (AID 1105); conditions: FSTL3 binding, higher = more signal;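 note: score merges emission near 667 nm and signal to noise per printed spot across three slides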
# [19] = molecular target: Dickkopf-related protein 1 (Homo sapiens) (UniProt O94907); experiment: DKK1 binders on small-molecule microarrays, primary screen, biochemical, small-molecule microarray, 635 nm fluorescence scan (AID 1106); conditions: DKK1 binding, higher = more signal;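 note: score merges emission near 667 nm with signal to noise over three replicate slides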
# [20] = tested on: Inhibin beta A chain (activin A); experiment: INHBA (activin A) binders on microarrays, primary screen, biochemical, small-molecule microarray, 635 nm fluorescence scan (AID 1107); conditions: small-molecule microarray binding, higher = more signal;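 note: mouse activin A protein probed at 4.33 µg/mL on printed slides; score merges bound-protein fluorescence near 667 nm with spot signal-to-noise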
# Sequence of Neurogenic locus notch homolog protein 3 (Homo sapiens) (Q9UM47 whole entry, looked up): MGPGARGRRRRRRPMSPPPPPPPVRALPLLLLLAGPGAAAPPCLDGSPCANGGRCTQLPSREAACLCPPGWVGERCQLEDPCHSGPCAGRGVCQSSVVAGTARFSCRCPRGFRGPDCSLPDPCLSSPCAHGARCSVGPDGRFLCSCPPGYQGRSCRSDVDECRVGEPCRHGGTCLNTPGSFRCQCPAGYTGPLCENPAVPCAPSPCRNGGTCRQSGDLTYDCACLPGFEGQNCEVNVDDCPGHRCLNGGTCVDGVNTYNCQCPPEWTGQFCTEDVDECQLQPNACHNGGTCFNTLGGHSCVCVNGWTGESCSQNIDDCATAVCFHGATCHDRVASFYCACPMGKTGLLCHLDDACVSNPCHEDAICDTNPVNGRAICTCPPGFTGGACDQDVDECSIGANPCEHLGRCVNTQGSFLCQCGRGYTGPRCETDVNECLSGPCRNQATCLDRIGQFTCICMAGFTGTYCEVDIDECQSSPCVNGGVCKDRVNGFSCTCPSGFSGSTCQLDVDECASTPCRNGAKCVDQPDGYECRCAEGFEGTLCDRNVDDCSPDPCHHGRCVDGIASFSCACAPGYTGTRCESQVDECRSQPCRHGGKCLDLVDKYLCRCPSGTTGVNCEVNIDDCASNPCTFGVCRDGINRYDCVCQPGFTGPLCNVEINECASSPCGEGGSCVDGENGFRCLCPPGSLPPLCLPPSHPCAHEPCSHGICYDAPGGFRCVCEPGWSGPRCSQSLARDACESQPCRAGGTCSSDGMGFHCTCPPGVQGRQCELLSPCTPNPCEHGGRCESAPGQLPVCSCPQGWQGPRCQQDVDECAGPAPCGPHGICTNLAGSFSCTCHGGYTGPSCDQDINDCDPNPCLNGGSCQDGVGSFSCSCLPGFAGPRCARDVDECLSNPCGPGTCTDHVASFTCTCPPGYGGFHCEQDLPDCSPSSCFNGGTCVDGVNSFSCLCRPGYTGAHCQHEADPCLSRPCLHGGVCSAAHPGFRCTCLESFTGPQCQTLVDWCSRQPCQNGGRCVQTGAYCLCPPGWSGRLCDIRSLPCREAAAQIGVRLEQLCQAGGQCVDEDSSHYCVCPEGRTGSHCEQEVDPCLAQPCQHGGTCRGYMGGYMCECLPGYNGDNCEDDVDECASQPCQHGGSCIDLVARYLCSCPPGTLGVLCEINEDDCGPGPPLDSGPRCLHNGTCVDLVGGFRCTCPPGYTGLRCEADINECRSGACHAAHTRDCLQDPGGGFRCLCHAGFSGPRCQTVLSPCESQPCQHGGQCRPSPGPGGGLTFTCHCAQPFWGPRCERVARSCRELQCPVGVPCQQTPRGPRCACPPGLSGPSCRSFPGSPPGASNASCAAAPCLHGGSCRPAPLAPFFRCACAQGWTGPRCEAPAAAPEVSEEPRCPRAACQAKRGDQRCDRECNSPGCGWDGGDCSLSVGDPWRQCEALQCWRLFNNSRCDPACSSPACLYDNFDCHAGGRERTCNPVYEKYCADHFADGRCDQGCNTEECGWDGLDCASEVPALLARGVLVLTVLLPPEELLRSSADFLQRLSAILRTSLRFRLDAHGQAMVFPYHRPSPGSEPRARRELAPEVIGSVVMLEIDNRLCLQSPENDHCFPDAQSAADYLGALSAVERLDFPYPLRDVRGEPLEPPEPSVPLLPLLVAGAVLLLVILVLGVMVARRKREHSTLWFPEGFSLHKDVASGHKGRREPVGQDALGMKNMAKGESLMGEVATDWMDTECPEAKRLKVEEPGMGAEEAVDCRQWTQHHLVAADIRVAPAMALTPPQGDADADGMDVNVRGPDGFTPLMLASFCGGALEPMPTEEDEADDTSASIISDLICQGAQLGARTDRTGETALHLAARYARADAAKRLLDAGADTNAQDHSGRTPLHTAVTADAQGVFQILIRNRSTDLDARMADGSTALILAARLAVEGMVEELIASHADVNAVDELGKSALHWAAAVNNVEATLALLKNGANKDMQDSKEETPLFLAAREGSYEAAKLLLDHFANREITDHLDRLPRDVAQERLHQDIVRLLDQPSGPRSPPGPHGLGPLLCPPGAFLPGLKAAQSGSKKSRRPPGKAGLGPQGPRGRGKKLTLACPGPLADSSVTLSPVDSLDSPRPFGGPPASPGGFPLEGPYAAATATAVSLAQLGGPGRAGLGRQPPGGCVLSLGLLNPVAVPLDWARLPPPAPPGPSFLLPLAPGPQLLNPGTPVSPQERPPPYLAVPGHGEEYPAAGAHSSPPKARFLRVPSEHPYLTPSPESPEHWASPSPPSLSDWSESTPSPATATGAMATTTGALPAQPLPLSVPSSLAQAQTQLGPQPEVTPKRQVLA
# Sequence of Fibroblast growth factor 10 (Homo sapiens) (O15520 whole entry, looked up): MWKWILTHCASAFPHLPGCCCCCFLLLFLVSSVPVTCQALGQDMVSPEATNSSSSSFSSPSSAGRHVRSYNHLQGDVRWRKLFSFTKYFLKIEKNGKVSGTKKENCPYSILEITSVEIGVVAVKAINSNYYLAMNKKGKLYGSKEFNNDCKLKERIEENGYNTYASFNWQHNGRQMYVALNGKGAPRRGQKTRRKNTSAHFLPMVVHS
# Sequence of Follistatin-related protein 3 (Homo sapiens) (O95633 whole entry, looked up): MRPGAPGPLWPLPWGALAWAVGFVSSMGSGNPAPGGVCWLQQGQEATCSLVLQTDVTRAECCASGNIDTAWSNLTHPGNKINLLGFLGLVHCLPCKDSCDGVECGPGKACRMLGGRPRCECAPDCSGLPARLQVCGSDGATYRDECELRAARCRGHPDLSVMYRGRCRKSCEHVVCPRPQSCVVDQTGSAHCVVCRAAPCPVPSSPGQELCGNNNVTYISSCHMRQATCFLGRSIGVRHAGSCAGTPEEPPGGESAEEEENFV
# Sequence of Dickkopf-related protein 1 (Homo sapiens) (O94907 whole entry, looked up): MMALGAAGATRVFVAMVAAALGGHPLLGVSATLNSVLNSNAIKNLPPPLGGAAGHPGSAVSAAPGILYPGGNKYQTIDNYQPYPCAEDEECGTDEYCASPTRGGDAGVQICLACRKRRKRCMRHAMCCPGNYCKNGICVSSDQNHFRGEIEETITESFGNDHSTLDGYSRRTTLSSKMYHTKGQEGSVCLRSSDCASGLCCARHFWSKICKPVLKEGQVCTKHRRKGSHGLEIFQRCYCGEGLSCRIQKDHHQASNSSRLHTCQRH
# Sequence of Epidermal growth factor receptor (Homo sapiens) (P00533 whole entry, looked up): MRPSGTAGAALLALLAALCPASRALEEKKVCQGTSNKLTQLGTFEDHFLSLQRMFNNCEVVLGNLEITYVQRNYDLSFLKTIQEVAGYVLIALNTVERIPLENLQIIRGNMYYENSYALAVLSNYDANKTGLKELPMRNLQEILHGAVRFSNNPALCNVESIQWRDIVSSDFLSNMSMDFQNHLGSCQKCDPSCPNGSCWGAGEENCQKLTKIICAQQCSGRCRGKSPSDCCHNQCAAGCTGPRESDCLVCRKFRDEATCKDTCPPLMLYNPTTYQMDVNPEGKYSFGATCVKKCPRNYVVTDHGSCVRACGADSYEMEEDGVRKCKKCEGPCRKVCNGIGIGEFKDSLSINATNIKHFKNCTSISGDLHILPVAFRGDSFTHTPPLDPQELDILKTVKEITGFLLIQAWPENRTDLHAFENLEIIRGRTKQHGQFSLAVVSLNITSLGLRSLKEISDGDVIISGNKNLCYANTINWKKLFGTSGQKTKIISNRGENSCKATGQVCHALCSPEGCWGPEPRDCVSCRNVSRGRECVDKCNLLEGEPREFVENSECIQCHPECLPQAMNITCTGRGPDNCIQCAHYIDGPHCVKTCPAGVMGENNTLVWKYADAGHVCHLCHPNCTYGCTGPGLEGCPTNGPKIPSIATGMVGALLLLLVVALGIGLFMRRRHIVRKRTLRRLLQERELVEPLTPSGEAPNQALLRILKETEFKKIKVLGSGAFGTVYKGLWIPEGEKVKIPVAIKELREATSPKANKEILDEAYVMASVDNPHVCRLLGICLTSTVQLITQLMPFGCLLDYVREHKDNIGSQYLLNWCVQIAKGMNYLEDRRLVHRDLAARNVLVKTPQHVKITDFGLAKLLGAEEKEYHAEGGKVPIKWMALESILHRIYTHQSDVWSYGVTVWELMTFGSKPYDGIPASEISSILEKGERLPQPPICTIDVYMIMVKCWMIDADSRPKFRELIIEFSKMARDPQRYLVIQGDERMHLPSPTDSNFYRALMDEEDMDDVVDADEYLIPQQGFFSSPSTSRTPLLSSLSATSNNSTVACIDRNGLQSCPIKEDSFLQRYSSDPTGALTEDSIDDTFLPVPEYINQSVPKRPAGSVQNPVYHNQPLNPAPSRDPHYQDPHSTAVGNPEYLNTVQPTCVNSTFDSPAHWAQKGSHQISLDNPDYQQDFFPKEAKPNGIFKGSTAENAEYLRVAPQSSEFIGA
# Sequence of Torsin-1A-interacting protein 2 (Homo sapiens) (Q8NFQ8 whole entry, looked up): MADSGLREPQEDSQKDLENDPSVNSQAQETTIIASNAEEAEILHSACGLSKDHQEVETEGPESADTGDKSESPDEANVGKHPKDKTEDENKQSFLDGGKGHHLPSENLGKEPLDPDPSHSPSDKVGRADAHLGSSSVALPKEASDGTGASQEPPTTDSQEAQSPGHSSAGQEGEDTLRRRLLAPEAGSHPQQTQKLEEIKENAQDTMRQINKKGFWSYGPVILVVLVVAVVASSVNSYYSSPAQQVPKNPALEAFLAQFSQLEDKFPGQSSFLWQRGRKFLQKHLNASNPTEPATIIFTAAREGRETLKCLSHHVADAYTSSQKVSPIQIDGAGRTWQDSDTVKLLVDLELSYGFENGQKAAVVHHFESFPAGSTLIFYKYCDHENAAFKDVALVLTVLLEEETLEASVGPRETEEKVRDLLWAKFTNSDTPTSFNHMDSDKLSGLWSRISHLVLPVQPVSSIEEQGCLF
Structure (SMILES),composite z-score [1],z-score [2],z-score [3],z-score [4],composite z-score [5],z-score [6],composite z-score [7],composite z-score [8],composite z-score [9],composite z-score [10],composite z-score [11],composite z-score [12],composite z-score [13],z-score [14],composite z-score [15],composite z-score [16],composite z-score [17],composite z-score [18],composite z-score [19],composite z-score [20]
COC(=O)C(CC#Cc1ccc2c(c1)[C@]1(C(=O)N2)[C@H](c2ccc(O)cc2)N2[C@H](c3ccccc3)[C@H](c3ccccc3)OC(=O)[C@H]2[C@@H]1C(=O)N1CCN(c2ncccn2)CC1)C(=O)OC,1.55,1.07 (inactive),0.516 (inactive),1.93 (inactive),3.21,0.248 (inactive),0.107,0.24,0.975,0.0167,1.69,0.534,0.508,-0.84 (inactive),0.621,1.03,0.116,0.655,0.0879,0.126
O=C1NC(=O)C2C1C=CC(C(O)c1ccc(I)cc1)N2Nc1ccc(Cl)cc1Cl (stereo not given),0.265,-9.39 (active),-5.52 (inactive),-0.806 (inactive),2.64,-1.3 (inactive),0.162,-0.0422,0.925,-0.0953,1.03,0.418,1.08,-1.09 (inactive),0.41,0.782,-0.079,0.425,-0.235,0.871
O=C1OCCC=C[C@H]2OC34C=CCN(Cn5nnc6ccccc65)C(=O)[C@H]3N(CCO)C(=O)[C@@H]4C12 (stereo not given in full),-0.312,-0.352 (inactive),0.785 (inactive),-0.422 (inactive),-0.316,2.26 (inactive),-0.135,-1.26,-0.491,-0.345,1.34,0.362,0.254,-0.456 (inactive),-1.55,-1.6,-1.77,-1.04,-1.64,-0.539
CCCCC(=C=CC[C@H](O)c1cccc(OCCO)c1)C[C@H](O)c1ccccn1,0.483,-1.2 (inactive),-1.12 (inactive),-1.68 (inactive),-0.639,1.34 (inactive),-0.165,0.395,-0.153,-0.13,0.827,-0.218,-0.302,-2.17 (inactive),0.453,-0.364,0.0715,0.0048,0.296,0.434
C=C(C)[C@@H]1CC=C(C(O)C2C=CC3C(=O)NC(=O)C3N2Nc2ccc(Cl)cc2Cl)CC1 (stereo not given in full),0.794,-9.03 (active),-5.22 (inactive),3.45 (inactive),2.91,-2.91 (inactive),0.325,-0.821,1.06,0.0044,0.576,0.802,1.3,0.172 (inactive),0.276,0.289,0.433,1.06,0.414,1.66
O=C(CS)NCCCCCNC(=O)[C@@H]1C[C@@H]2C(=O)NCC(=O)N2[C@@H]1c1cccc(OCCO)c1,0.701,-5.72 (inactive),-0.31 (inactive),-0.485 (inactive),2.92,2.71 (inactive),-0.0823,0.271,0.328,-0.0466,1.17,0.0565,0.21,-1.82 (inactive),0.18,0.0776,0.752,0.0486,0.543,0.501
C=CCN1Cc2ccccc2[C@@H]2OC(c3ccc(OCCCO)cc3)=N[C@]2(CCS(=O)(=O)c2ccccc2)C1=O,1.55,0.863 (inactive),1.45 (inactive),3.51 (inactive),3.35,0.953 (inactive),0.0642,0.704,1.01,-0.0261,1.53,0.205,0.825,0.211 (inactive),1.4,1.32,1.01,1.43,1.41,1.1
CC=CC(O)C1C=CC2C(=O)N(C)C(=O)C2N1N(c1ccccc1)c1ccccc1 (stereo not given),0.344,0.586 (inactive),1.91 (inactive),1.29 (inactive),-0.472,-0.357 (inactive),0.0973,-0.0867,0.0161,0.248,0.293,-0.0262,0.211,1.06 (inactive),0.128,-0.343,1.19,-0.315,0.653,1.12
CC(=O)NCCCC[C@@H]1NC(=O)[C@H]2C[C@@H](C(=O)O)[C@@H](c3ccc(O)cc3)N2C1=O,1.55,2.13 (inactive),-2.62 (inactive),2.72 (inactive),2.84,-0.817 (inactive),0.14,1.67,1.04,0.138,1.43,0.13,0.372,-0.177 (inactive),1.32,1.34,1.02,1.44,1.28,1.47
O=C1NC(=O)C2C1C=CC(C(O)c1ccc(I)cc1)N2Nc1ccccn1 (stereo not given),0.321,-0.353 (inactive),0.426 (inactive),0.17 (inactive),2.56,-0.956 (inactive),-0.0328,0.143,0.15,-0.0947,1.33,0.0824,0.464,1.04 (inactive),-0.0548,-0.269,0.268,-0.0861,0.153,1.14
